# Laboratory results from PubChem BioAssay (NCATS).
# Records with an inconclusive call do not appear. A number with no mark means an inactive call. Active and inactive are the calls of the source. Calls come from the whole dose curve; as a rule, active = well fitted inhibition curve with a large enough effect; inconclusive = small, poorly fitted or top-dose-only effect; inactive = flat fitted curve, though single readings scatter.
# Target: Lysine-specific demethylase 5B (Homo sapiens) (UniProt Q9UGL1)
# Assay: Optimization screen for KDM5B Histone Demethylases FDH coupled qHTS against the LOPAC library (AID 1347166); note: 0% is about no effect
# Details: KDM5B demethylation, FDH-coupled NADH fluorescence (FDH is formaldehyde dehydrogenase); at 57.5 µM (top of the series)
# How it was run: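 KDM5BDeltaAP (200nM final) preincubated 10 min with compound, then 12.5uM H3K4Me3, 25uM a-ketoglutarate, ascorbate, Fe(II), NAD+ and FDH added; 50mM HEPES pH 7.5, 0.01% Tween-20. NADH fluorescence (340/450 nm) change over 30 min, room temperature.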
# Lysine-specific demethylase 5B (Homo sapiens), sequence (Q9UGL1 whole entry, looked up): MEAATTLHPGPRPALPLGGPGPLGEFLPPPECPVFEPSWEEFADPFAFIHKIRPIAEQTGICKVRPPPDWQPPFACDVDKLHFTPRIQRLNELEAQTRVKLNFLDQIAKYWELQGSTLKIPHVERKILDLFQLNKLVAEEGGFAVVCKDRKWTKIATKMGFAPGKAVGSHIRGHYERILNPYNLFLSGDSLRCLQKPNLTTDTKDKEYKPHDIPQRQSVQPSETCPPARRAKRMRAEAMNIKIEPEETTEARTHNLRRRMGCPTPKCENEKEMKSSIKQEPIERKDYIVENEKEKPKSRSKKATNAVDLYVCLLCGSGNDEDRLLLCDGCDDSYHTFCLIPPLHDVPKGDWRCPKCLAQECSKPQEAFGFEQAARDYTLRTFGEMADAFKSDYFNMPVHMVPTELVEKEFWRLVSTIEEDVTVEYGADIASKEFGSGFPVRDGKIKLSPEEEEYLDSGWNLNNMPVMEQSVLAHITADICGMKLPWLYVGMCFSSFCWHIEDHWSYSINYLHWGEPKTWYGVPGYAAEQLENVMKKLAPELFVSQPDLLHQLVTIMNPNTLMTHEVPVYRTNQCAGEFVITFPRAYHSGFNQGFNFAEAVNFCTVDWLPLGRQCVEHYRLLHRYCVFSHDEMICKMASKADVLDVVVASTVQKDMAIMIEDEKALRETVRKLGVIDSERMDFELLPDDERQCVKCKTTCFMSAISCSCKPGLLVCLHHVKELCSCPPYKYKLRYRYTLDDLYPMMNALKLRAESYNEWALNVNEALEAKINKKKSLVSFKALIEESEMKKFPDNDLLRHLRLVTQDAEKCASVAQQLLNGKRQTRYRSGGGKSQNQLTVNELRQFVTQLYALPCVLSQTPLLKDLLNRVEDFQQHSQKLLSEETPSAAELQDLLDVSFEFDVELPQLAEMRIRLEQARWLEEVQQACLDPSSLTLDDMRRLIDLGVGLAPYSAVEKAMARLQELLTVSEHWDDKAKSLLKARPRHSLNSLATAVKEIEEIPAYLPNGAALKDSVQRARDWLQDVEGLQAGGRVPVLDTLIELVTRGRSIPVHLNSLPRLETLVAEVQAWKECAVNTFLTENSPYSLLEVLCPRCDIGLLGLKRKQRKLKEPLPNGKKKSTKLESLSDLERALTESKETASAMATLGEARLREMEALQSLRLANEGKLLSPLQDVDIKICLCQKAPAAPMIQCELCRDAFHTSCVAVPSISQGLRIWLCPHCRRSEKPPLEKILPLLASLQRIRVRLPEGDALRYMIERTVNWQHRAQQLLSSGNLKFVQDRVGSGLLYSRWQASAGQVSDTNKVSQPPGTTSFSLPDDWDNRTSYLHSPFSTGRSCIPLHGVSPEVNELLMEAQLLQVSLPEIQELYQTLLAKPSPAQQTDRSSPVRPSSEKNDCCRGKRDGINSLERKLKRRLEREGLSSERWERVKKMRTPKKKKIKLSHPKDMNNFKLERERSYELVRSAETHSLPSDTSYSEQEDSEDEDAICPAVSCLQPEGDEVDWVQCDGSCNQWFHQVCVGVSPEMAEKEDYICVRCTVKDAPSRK
row,Compound,"activity, negative = inhibition"
1,COc1ccc2c(c1)c(CC(=O)O)c(C)n2Cc1ccc(Cl)cc1,-5.89%
2,CN1C2CCC1CC(OC(c1ccccc1)c1ccccc1)C2 (configuration not stated),-5.47%
3,Clc1nccc2c1ccc1ccccc12,2.06%
4,C=CC1(C)CC(=O)C2(O)C(C)(O1)C(OC(C)=O)C(O)C1C(C)(C)CCC(O)C12C (configuration not stated),-2.72%
5,O=C(c1ccc2c(c1)OCCO2)N1CCCCC1,-3.79%
6,Cn1ccnc1,-0.951%
7,Cc1cccc(C)c1OCC(N)C(C)C (configuration not stated),-17.4%
8,CNCCc1cnc(CCC(c2ccccc2)c2ccccc2)[nH]1,-15.1%
9,CN1CC(O)C(O)C(O)C1CO (configuration not stated),-6.96%
10,Cn1c(=O)c2c(nc(/C=C/c3cccc(Cl)c3)n2C)n(C)c1=O,-517% (active)
11,NCC(O)C1CCCCCCC1 (configuration not stated),-4.79%
12,Nc1ncnc2c1ncn2C1CCCC1,-3.1%
13,CCCCCCCCCCCCCCSCC(=O)O,-24.4%
14,CC(=O)O[C@H]1Cc2ccccc2N(C(N)=O)c2ccccc21,-5.85%
15,CN(C)S(=O)(=O)c1ccc2c(c1)/C(=C/c1cc3c([nH]1)CCCC3)C(=O)N2,-8.97%
16,Fc1ccc(CN(C2=NCCN2)c2c(Cl)cccc2Cl)cc1,2.64%
17,Cc1ccccc1/C=C/C1=NCCN1,-11.5%
18,N#CC(=C(\N)Sc1ccccc1N)/C(C#N)=C(/N)Sc1ccccc1N,-5.86%
19,CCN(c1nc(N)c(C(=O)N=C(N)N)nc1Cl)C(C)C,-3.16%

row,Compound,"activity, negative = inhibition"
1,CC(C)C[C@H](NC(=O)C1OC1C(=O)O)C(=O)NCCCCN=C(N)N (some centres not stated),0.286%
2,O=C1OC(=O)C2C3CCC(O3)C12 (configuration not stated),3.88%
3,CO/N=C(\C(=O)N[C@@H]1C(=O)N2C(C(=O)O)=C(CSc3nc(=O)c(O)nn3C)CSC12)c1csc(N)n1 (some centres not stated),-14.3%
4,[Li+],-3.55%
5,CCCCS(=N)(=O)CC[C@H](N)C(=O)O (some centres not stated),-2.9%
6,Brc1c(Br)c(Br)c2[nH]cnc2c1Br,0.346%
7,OC[C@H]1O[C@@H](n2cnc3cncnc32)[C@H](O)[C@@H]1O,-2.2%
8,Nc1ccc(N2C(=O)c3ccccc3C2=O)c(Cl)c1,-4.03%
9,CN(CC[C@@H](Oc1ccc(C(F)(F)F)cc1)c1ccccc1)CC(=O)O,-7.4%
10,CN1CCC2(CCN3CCc4c(oc5ccccc45)C3C2)N(C)C1=O (configuration not stated),-3.3%
11,O=C1C2C=CC=CC2=NC(=S)N1CCN1CCC(=C(c2ccc(F)cc2)c2ccc(F)cc2)CC1 (configuration not stated),-6.14%
12,C=C1C[C@@]23CC[C@H]4[C@@](C)(CCC[C@@]4(C)C(=O)OC4OC(CO)C(O)C(O)C4O)[C@@H]2CC[C@]1(OC1OC(CO)C(O)C(O)C1OC1OC(CO)C(O)C(O)C1O)C3 (some centres not stated),-7.5%
13,c1ccc(C2CN3CCSC3=N2)cc1 (configuration not stated),-3.45%
14,CCCCOC(=O)NS(=O)(=O)c1sc(CC(C)C)cc1-c1ccc(Cn2c(CC)nc3c(C)cc(C)nc32)cc1,-19.3%
15,OC[C@H]1NC[C@@H](O)[C@@H]1O,1.64%
16,CNc1ncnc2c1ncn2[C@H]1C[C@H](OP(=O)(O)O)[C@@H](COP(=O)(O)O)O1,-15.5%
17,CCN1C(=O)C=CC1=O,-3.85%
18,NOCC(=O)O,-4.09%
